The text below walks through data of PubChem BioAssay (EPA / NIEHS).

In general, AC50 refers to the midpoint of the concentration-response curve, whichever way the signal moves.

The structures appear in SMILES notation. Active and inactive are the calls of the source. Rule for the calls: active = hit-call score of the fitted dose curve at least 0.9, where 1 is the maximum; inactive = score below 0.9.

Read-out in assay [1]: Macrophage colony-stimulating factor (MCSF), CSF1 (gene 1435)
The assay can be described thus: BSK_hDFCGF_MCSF: BioMAP Diversity Plus: hDFCGF Assay for Macrophage colony-stimulating factor (MCSF) Biomarker Activity (AID 2283060). Particulars: primary human foreskin fibroblasts; actives raise or lower the signal. In outline: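 ELISA read-out of M-CSF in human dermal foreskin fibroblast cultures, 24 h after chemical dosing; gain or loss of signal fitted bidirectionally relative to DMSO baseline.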

Assay [2] is described as follows: BSK_hDFCGF_SRB: Viability Assessment in the BioMAP Diversity Plus: hDFCGF Assay (AID 2283061).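 Note: cells exposed to compound for 24 h before the read.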 Particulars: primary human foreskin fibroblasts. The method in brief:
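Primary human foreskin fibroblasts; 24 h post-dose; fixed 10% TCA, stained 0.1% SRB, A560 read; total protein as overt cytotoxicity measure; curves fit bidirectionally vs DMSO control.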

Read-out in assay [3]: TIMP metallopeptidase inhibitor 1 (TIMP1), TIMP1 (gene 7076)
The assay can be described thus: BSK_hDFCGF_TIMP1: BioMAP Diversity Plus: hDFCGF Assay for TIMP metallopeptidase inhibitor 1 (TIMP1) Biomarker Activity (AID 2283062). The following applies: primary human foreskin fibroblasts; actives raise or lower the signal. The method in brief:
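ELISA readout of TIMP-1 from human dermal foreskin fibroblast cultures 24 h post-dosing. Curves were fitted in both directions against DMSO baseline, with SRB total-protein staining in parallel cultures as a cytotoxicity check.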

Read-out in assay [4]: Monokine induced gamma interferon (MIG), CXCL9 (gene 4283)
The assay can be described thus: BSK_hDFCGF_MIG: BioMAP Diversity Plus: hDFCGF Assay for Monokine induced gamma interferon (MIG) Biomarker Activity (AID 2283063). Particulars: primary human foreskin fibroblasts; actives raise or lower the signal. In outline: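 Fibroblasts (human foreskin, primary) dosed, 24 h, MIG by ELISA; fit bidirectional vs DMSO.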

Read-out in assay [5]: Matrix Metallopeptidase 1 (MMP1), MMP1 (gene 4312)
The assay can be described thus: BSK_hDFCGF_MMP1: BioMAP Diversity Plus: hDFCGF Assay for Matrix Metallopeptidase 1 (MMP1) Biomarker Activity (AID 2283064). The following applies: primary human foreskin fibroblasts; actives raise or lower the signal. In outline: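 MMP1 levels quantified by ELISA 24 h after dosing human dermal fibroblast cultures, with parallel SRB total-protein staining for overt cytotoxicity. Data fitted in both directions against DMSO baseline.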

Read-out in assay [6]: Vascular cell adhesion molecule 1 (VCAM1), VCAM1 (gene 7412)
The assay can be described thus: BSK_hDFCGF_VCAM1: BioMAP Diversity Plus: hDFCGF Assay for Vascular cell adhesion molecule 1 (VCAM1) Biomarker Activity (AID 2283065).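 For AC50: VCAM-1 protein level quantified by ELISA after 24 h chemical exposure.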 The following applies: primary human foreskin fibroblasts; actives raise or lower the signal. In outline:
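ELISA read-out of VCAM-1 on human skin fibroblasts, 24 h post-dose; gain or loss of signal fitted bidirectionally against DMSO baseline.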

Read-out in assay [7]: Plasminogen activator inhibitor-1 (PAI1), SERPINE1 (gene 5054)
The assay can be described thus: BSK_hDFCGF_PAI1: BioMAP Diversity Plus: hDFCGF Assay for Plasminogen activator inhibitor-1 (PAI1) Biomarker Activity (AID 2283066). Particulars: primary human foreskin fibroblasts; actives raise or lower the signal. In outline:
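PAI-1 levels in human dermal foreskin fibroblasts were quantified by ELISA 24 h after dosing, with gain or loss analysed against DMSO. Overt cytotoxicity was checked by sulforhodamine B total-protein staining in parallel cultures.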

Read-out in assay [8]: Intercellular Adhesion Molecule 1 (ICAM1), ICAM1 (gene 3383)
The assay can be described thus: BSK_KF3CT_ICAM1: BioMAP Diversity Plus: KF3CT Assay for Intercellular Adhesion Molecule 1 (ICAM1) Biomarker Activity (AID 2283067). The following applies: primary human keratinocytes with fibroblasts; actives raise or lower the signal. The method in brief: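 ELISA readout of ICAM-1; KF3CT human skin co-culture (keratinocytes + foreskin fibroblasts), 24 h post-dose; gain/loss fit vs DMSO baseline.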

Read-out in assay [9]: Interferon-gamma inducible Protein 10 (IP10), CXCL10 (gene 3627)
The assay can be described thus: BSK_KF3CT_IP10: BioMAP Diversity Plus: KF3CT Assay for Interferon-gamma inducible Protein 10 (IP10) Biomarker Activity (AID 2283068). Particulars: primary human keratinocytes with fibroblasts; actives raise or lower the signal. The method in brief:
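In a primary skin co-culture of keratinocytes and fibroblasts, IP-10 is quantified by ELISA at 24 h after dosing. SRB staining of parallel wells monitors overt toxicity. Curves are fitted both directions against DMSO.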

Assay [10] is described as follows: BSK_KF3CT_SRB: Viability Assessment in the BioMAP Diversity Plus: KF3CT Assay (AID 2283069).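 Note: read 24 h after compound addition.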 The following applies: primary human keratinocytes with fibroblasts. The method in brief:
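Cytotoxicity was gauged by SRB staining (0.1% SRB, 10% TCA fixation, 560 nm) of parallel cultures at 24 h. The cells were primary human skin keratinocytes co-cultured with fibroblasts, and activity was fitted in both directions against DMSO.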

Consider `Oc1ccc(/C=C/c2cc(O)cc(O)c2)cc1`, for which the outcome in [1], in [2], in [3], in assay [4], in [5] and in assay [6] was inactive. Moreover, the outcome in assay [8], in assay [9] and in [10] was inactive. The AC50 in assay [7] was 0.474 µM (active).

For `Clc1cc(Cl)c(Cl)c(Cl)c1Cl`, the outcome in assay [1], in assay [2], in [3], in [4], in assay [5] and in assay [6] was inactive. The result in assay [7], in assay [8], in assay [9] and in assay [10] was inactive.

In the case of `C=C(C)C(=O)OCCCCCCCCCCCC`, the result in assay [1], in assay [2], in assay [3], in [4], in [5] and in assay [6] was inactive. The result in [7], in assay [8], in assay [9] and in assay [10] was inactive.

In the case of `CC(C)c1cccc(C(C)C)c1N`, the result in [1], in [2], in assay [3], in assay [4], in [5] and in [6] was inactive. Also, the outcome in assay [7], in assay [8], in [9] and in assay [10] was inactive.

Turning to `O=C(Oc1ccccc1)c1ccccc1C(=O)Oc1ccccc1`, the outcome in assay [1], in assay [2], in [3], in assay [4], in assay [5] and in assay [6] was inactive. In addition, the result in assay [8], in [9] and in assay [10] was inactive. Also, the half-maximal activity concentration (AC50) in assay [7] is 20 µM (active).

As for `Nc1cccc(N)n1`, the result in [1], in assay [2], in assay [3], in assay [4], in assay [5] and in assay [6] was inactive. For the same molecule, the outcome in [7], in [8], in assay [9] and in [10] was inactive.

For `CCCCCCCO`, the outcome in assay [1], in assay [2], in assay [3], in assay [4], in assay [5] and in assay [6] was inactive. The result in [7], in [8], in [9] and in assay [10] was inactive.

Regarding `C=CC(=O)OCCCCCCOC(=O)C=C`, the AC50 is 5.72 µM (active) in [1]; 5.41 µM (active) in assay [2]; 9.84 µM (active) in assay [3]; 3.3 µM (active) in assay [4]; 12.8 µM (active) in assay [5]; 0.881 µM (active) in assay [6]. For the same molecule, the AC50 in assay [7] was 11.5 µM (active); in assay [8] it was 20 µM (active); in assay [9], 26.6 µM (active); in assay [10] it was 20 µM (active).

With `CCCCCCCCCCCC(=O)N(C)CC(=O)O`, the outcome in [1], in assay [2], in assay [3], in assay [4], in [5] and in assay [6] was inactive. The result in [7], in assay [8], in [9] and in assay [10] was inactive.

With `C=CC(=O)NCOCCCC`, the outcome in assay [1], in assay [2], in assay [3], in assay [4], in [5] and in assay [6] was inactive. Moreover, the outcome in assay [7], in [8], in [9] and in assay [10] was inactive.

As for `CC(Cl)COP(=O)(OCC(C)Cl)OCC(C)Cl` (stereo not given), the result in assay [1], in [2], in assay [3], in assay [4], in assay [5] and in assay [6] was inactive. Besides, the outcome in assay [7], in assay [8], in assay [9] and in assay [10] was inactive.

As for `CC1(C)CC(O)CC(C)(C)N1[O]`, the result in assay [1], in assay [2], in assay [3], in assay [4], in assay [5] and in [6] was inactive. In addition, the outcome in assay [7], in assay [8], in [9] and in assay [10] was inactive.

As to `CC/C=C\C/C=C\C/C=C\CCCCCCCC(=O)OC`, the AC50 in [1] is 8.71 µM (active); in assay [2] it was 6.53 µM (active); in assay [3], 10.7 µM (active); in [4] it was 11.1 µM (active); in assay [5], 12.3 µM (active); in [6], 8.22 µM (active). Also, the AC50 is 6.64 µM (active) in assay [7], 12.3 µM (active) in [8], 20 µM (active) in assay [9] and 20 µM (active) in assay [10].

Take `CC(C)[N+](C)(CCOC(=O)C1c2ccccc2Oc2ccccc21)C(C)C`: the outcome in [1], in assay [2], in assay [3], in [4], in assay [5] and in [6] was inactive. Besides, the result in [7], in assay [8], in assay [9] and in assay [10] was inactive.

On to `CCCCCCC=O`, for which the result in assay [1], in assay [2], in assay [3], in assay [4], in assay [5] and in assay [6] was inactive. The result in assay [7], in assay [8], in [9] and in [10] was inactive.
